HUVEC tox TNFa: cytotoxicity in TNFa-stimulated HUVEC, primary screen, cytotoxicity control for VCAM1 expression modulator project, imaging, Hoechst nuclei count | HUVEC TNFalpha-stimulated, Hoechst cell count | cell count reduction, % at 2 µM | hit rate 0.17% among 93,000;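 active = cell count reduction exceeding the screen mean by over 5 SD, scaled to untreated wells per plate, cut at about 78% in these data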;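 also: cells counted after 24 h of TNF alpha exposure following the 1 h pretreatment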
VCAM1 TNFa inh: inhibitors of TNFa-induced VCAM1 expression, primary screen, imaging, HUVEC, TNFa stimulus, immunofluorescence | inhibition, % at 2 µM | AID 802, 2007 | hit rate 0.48% among 95,000 | HUVEC TNFa-induced VCAM-1 immunofluorescence, high-content imaging;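 active = inhibition above the batch mean plus 3 SD, with images confirmed as a hit by eye, cut at about 37% in these data; inconclusive = inhibition above that limit but hit not confirmed in images; inactive = inhibition not above that limit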;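 also: 0% = TNF-stimulated DMSO wells and 100% = unstimulated control wells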
E-sel TNF inh: E-selectin induction blockers in HUVEC – imaging, immunofluorescence, high content, primary screen | hit rate 0.71% among 120,000 | HUVEC TNFa-induced E-selectin immunofluorescence | inhibition, % at 2 µM;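 active = inhibition above the batch mean plus 3 SD, and confirmed as a hit on visual image review, cut at about 43% in these data; inconclusive = passes the inhibition cutoff but fails visual image review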;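 also: 0% = TNF-stimulated DMSO wells and 100% = unstimulated control wells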
cytoskel mod: modifiers of F-actin cytoskeleton organization, primary screen, imaging, HUVEC, phalloidin staining, high-content imaging; HUVEC TNFa F-actin phalloidin imaging; inhibition, % at 2 µM; hit rate 0.18% among 91,000; AID 836, 2007;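 active = inhibition above the batch mean plus 3 SD and confirmed as a hit by visual image inspection, cut at about 30% in these data, passing the limit was not always enough; inconclusive = above the inhibition threshold but rejected on visual inspection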
Starred values were filed as active, the others as inactive; ? = inconclusive; / = no result given. Most compounds without a hit are left out; they make up all but 1.1% or so of the library.

SMILES	HUVEC tox TNFa	VCAM1 TNFa inh	E-sel TNF inh	cytoskel mod
O=C(OCn1ncc(Cl)c(Cl)c1=O)c1cccc(C(F)(F)F)c1	-5	24	71*	-14
O=C(NC(=S)N(Cc1ccccc1)c1ccccn1)C1CCCCC1	/	/	-11	/
Clc1cccc(CSc2nnc(-c3sccc3-n3cccc3)o2)c1	-7	-3	82*	/
Cc1cccc(C(=O)Oc2ccccc2C2C[C@]3(C)CC(=O)NC3N2C(=O)c2cccc(C)c2)c1 (stereo not given in full)	100*	?	-15	?
Clc1ccc(-c2ccc(/C=N/Nc3cc(N4CCOCC4)nc(N4CCOCC4)n3)o2)cc1	-1	-6	-32	-23
Cc1ccc(C)c(NC(=S)NC(NC(=O)Cc2cccc3ccccc23)C(Cl)(Cl)Cl)c1 (stereo not given)	/	67*	-20	-15
COC(=O)c1ccc(CSc2nnc(-c3ccncc3)n2Cc2ccccc2)o1	0	-9	8	76*
CCOc1ccc(C)cc1-n1nc2ccccc2n1	-38	11	51*	7
CCOC(=O)C1CCCN(Cc2ccccc2F)C1 (stereo not given)	/	/	75*	/
CCCCC(=O)NC(c1ccc([N+](=O)[O-])cc1)c1c(O)ccc2ccccc12 (stereo not given)	/	/	-1	/
O=[N+]([O-])c1ccc(O)c(/C=N/Nc2ccc(Cl)nn2)c1	15	63*	100*	25
CN(CC(=O)NCc1ccncc1)S(=O)(=O)c1ccc(F)cc1	100*	?	16	?
COc1ccccc1OCC(=O)Nc1sc2c(c1C(=O)NCC1CCCO1)CCC2 (stereo not given)	-21	24	25	0
Nc1ccnc(Oc2ccc(F)cc2)c1	/	/	6	/
CC1=CCC2C(=O)N(c3ccc(OC(=O)c4ccco4)cc3)C(=O)C2C1 (stereo not given)	/	/	6	/
O=C(Nc1ccccc1)c1sc2cc(C(F)(F)F)cnc2c1-c1cccs1	/	-12	22	9
COC(=O)c1c(NC(=O)CSc2nc3nc(C)cc(C)n3n2)sc(C)c1C	/	/	10	/
Cc1cc(NC(=O)CSc2nnc3c4c(C)c(C)sc4ncn23)no1	-8	-8	69*	-2
Cc1ccc(-c2noc(CSc3ccccc3)n2)cc1	-8	16	-4	-1
O=C(NC1CCCCC1)C(c1cccnc1)N(C(=O)CCl)c1cccc(Cl)c1 (stereo not given)	/	/	8	/
COCCN(C(=O)CCC(=O)Nc1ccccn1)C(C(=O)NC1CCCC1)c1ccc(OC)cc1 (stereo not given)	-3	3	100*	29
COC(=O)C1=C(C)Nc2nc(SCc3ccccc3)[nH]c(=O)c2C1c1cccs1 (stereo not given)	/	/	-20	/
O=c1c2ccccc2nnn1CSc1ncnc2ccccc12	54	46*	0	-9
CC(C)NCc1nnc(-c2ccccc2Cl)o1	/	/	-27	/
Cc1cccc(C)c1N1C(=O)CC(N(O)c2ccccc2)C1=O (stereo not given)	0	23	24	-13
SMILES	HUVEC tox TNFa	VCAM1 TNFa inh	E-sel TNF inh	cytoskel mod
COCCCNC(=O)COc1ccc(S(=O)(=O)NCc2ccccc2)cc1Cl	/	/	92*	/
Cc1ncc(CO)c2cc(C(N)=O)c(=Nc3ccccc3)oc12	-7	19	11	36*
C=CCOc1c2ccc(C(=O)NCc3ccc(OC)cc3)cc2nn1C	-25	-10	13	-16
COC(=O)c1ccc(C(=O)OC)c(NC(=S)N2CCCC(CO)C2)c1 (stereo not given)	/	/	-69	/
COC(=O)c1ccccc1N1C(=O)[C@@H]2C(c3ccc(F)cc3)=NO[C@@H]2C1=O	-8	-5	68*	26
N#Cc1c(SCc2nc3ccccc3[nH]2)nc2c(c1C(F)(F)F)CCC2	2	23	6	-6
O=S1(=O)CCN(C(CCO)c2cccc(C(F)(F)F)c2)CC1 (stereo not given)	/	/	95*	/
O=C(/C=C/c1ccccc1)N1CCC(Cc2ccccc2)CC1	/	-25	92*	-8
CCCOC(=O)CSC1=C(C#N)C(c2ccccc2OC)C(C#N)C(=O)N1 (stereo not given)	83*	92*	/	-4
O=C(O)c1ccc(-c2ccc(Cl)cc2Cl)o1	0	-18	61*	-15
CC1CN(C(=O)CN2C(=O)NC3(CCCCCC3)C2=O)CC(C)O1 (stereo not given)	-10	2	4	14
CN(C)CCNc1c2c(c(C#N)c3nc4ccccc4n13)CCCC2	-34	10	9	-8
COc1ccccc1NC(=O)CC(=O)CSc1nnc(-c2ccc(C)cc2)n1C	-17	12	32	19
COc1cccc(/C=N/NC(=O)c2c(-c3ccccc3)noc2C)c1	0	6	54*	5
CCC1C(=O)N(C)CCc2ccccc21 (stereo not given)	/	/	-9	/
CCC(C)NC(=O)c1nc2c(nnn2Cc2ccccc2Cl)c(=O)[nH]1 (stereo not given)	/	/	-15	/
COc1cc(CC(=O)Nc2ncc(C)s2)cc(OC)c1OC	-23	51*	-7	18
O=C(CSc1ccccn1)N/N=C/c1ccccc1[N+](=O)[O-]	/	/	62*	/
CCN(CC)S(=O)(=O)c1cccc(C(=O)Nc2cccc(C)c2)c1	-27	6	-53	/
CCC(C)(C)NC(=O)C(c1ccc(C)cc1)N(CCN1CCOCC1)C(=O)CNC(=O)c1cccs1 (stereo not given)	/	/	7	/
CC(C)NC(=O)/C(=C/c1cn(-c2ccccc2)nc1-c1cccc([N+](=O)[O-])c1)NC(=O)c1ccccc1	/	/	1	/
Cc1cc(OCc2ccc(F)cc2)nc(-c2ccccc2O)n1	80*	95*	/	-18
COc1ccc(-n2c(=S)[nH]c3cc(C(=O)NCc4ccco4)ccc3c2=O)cc1OC	3	3	67*	36
O=C(O)Cc1ccc(NC(=O)C2CC=CCC2C(=O)O)cc1 (stereo not given)	57	55*	10	-15
O=C(O)c1ccc(-c2ccccc2Cl)o1	/	/	-21	/
SMILES	HUVEC tox TNFa	VCAM1 TNFa inh	E-sel TNF inh	cytoskel mod
COC(=O)c1ccccc1NC(=O)CN1CCN(C23CC4CC(CC(C4)C2)C3)CC1	/	/	-38	/
O=C(NCc1ccco1)c1ccc2c(=O)n(-c3ccccc3)c(=S)[nH]c2c1	10	-11	/	4
Cc1ccc(-c2noc(CSc3nc(N)cc(N)n3)n2)cc1	72	30	/	35*
CSc1ncccc1C(=O)OCC(=O)c1cccs1	/	/	8	/
COc1ccc(Cn2c(CCCO)nc3ccccc32)cc1OC	81*	0	3	-12
Cn1ccnc1SCC(=O)Nc1cccc([N+](=O)[O-])c1	/	/	-17	/
Cn1c(CNc2ccccc2)nc2ccccc21	-6	23	/	-14
CC(C)(C)c1nn2cnnc2n(/N=C/c2cccc3ccccc23)c1=O	/	/	-42	/
CCC(=O)Nc1ccc(NC(=O)c2ccccc2Cl)nc1	62	30	5	-9
